In PubChem BioAssay AID602143 (Vanderbilt Specialized Chemistry Center, 2011):
A number with no mark means an inactive call. Cut-off read from the data, not from the text of the source: active = remaining activity below about 50%; inactive = the rest.

Biological target: Phospholipase D2 (Homo sapiens) (UniProt O14939)
Assay: cellular phospholipase D2 activity inhibition – cell-based, HEK293, single concentration (AID 602143);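 note: tested at 200 nM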
Conditions: HEK293 cellular PLD2 activity, percent of control; hits give low values

Phospholipase D2 (Homo sapiens), sequence (O14939 whole entry, looked up): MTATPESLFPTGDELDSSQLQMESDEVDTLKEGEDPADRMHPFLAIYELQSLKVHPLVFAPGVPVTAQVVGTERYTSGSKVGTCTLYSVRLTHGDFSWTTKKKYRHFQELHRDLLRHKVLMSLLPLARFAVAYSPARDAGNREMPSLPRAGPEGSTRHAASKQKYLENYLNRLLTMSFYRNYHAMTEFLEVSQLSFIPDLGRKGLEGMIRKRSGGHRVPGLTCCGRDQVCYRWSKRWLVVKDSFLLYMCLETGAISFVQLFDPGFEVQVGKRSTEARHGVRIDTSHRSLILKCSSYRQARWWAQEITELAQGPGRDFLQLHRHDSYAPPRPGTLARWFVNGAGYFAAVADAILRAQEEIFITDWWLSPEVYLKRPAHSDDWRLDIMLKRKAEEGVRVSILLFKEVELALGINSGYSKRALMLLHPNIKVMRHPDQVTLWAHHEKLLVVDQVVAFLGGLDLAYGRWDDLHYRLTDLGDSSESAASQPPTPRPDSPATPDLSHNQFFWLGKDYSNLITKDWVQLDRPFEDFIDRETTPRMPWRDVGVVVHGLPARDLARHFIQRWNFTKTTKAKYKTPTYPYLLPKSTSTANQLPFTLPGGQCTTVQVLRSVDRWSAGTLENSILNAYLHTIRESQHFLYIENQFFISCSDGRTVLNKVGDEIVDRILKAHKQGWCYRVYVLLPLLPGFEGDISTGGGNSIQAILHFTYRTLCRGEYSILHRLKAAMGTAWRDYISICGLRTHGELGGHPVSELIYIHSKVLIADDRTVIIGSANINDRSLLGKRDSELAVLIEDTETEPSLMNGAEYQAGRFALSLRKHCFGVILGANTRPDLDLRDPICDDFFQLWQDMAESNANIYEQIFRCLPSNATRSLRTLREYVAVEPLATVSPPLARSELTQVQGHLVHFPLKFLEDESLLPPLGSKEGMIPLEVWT
Phospholipase D2 (Homo sapiens), sequence (O14939 whole entry, looked up): as above

Structure (SMILES)	remaining activity [%]
O=C(c1ccc2ccccc2c1)N1CCC2(CC1)C(=O)NCN2c1ccccc1	75.8
C[C@@H](CN1CCC(n2c(=O)[nH]c3cc(-c4ccc(C(F)(F)F)cc4)ccc32)CC1)NC(=O)[C@H]1C[C@@H]1c1ccccc1	70.9
O=C(NCCN1CCC(n2c(=O)[nH]c3ccccc32)CC1)c1ccc2c(c1)CCCC2	96.1
O=C(CCc1ccc(F)cc1)NCCN1CCC(n2c(=O)[nH]c3ccccc32)CC1	93.5
O=c1[nH]c2ccccc2n1C1CCN(CCNC(=S)Nc2ccc(Cl)c(Cl)c2)CC1	93.9
O=C(Cc1ccc2ccccc2c1)NCCN1CCC(n2c(=O)[nH]c3ccccc32)CC1	112
O=C1Cc2cc(CCN3CCN(c4nsc5ccccc45)CC3)c(Cl)cc2N1	105
O=C(NCCN1CCN(c2ccncc2)CC1)c1cc2cc(F)ccc2[nH]1	65.5
COc1cc(C(=O)NCCN2CCN(c3ccncc3)CC2)ccc1N	130
CN(C)c1cccc2c(S(=O)(=O)NCCN3CCC(n4c(=O)[nH]c5ccccc54)CC3)cccc12	112
C[C@@H](CN1CCC(n2c(=O)[nH]c3ccccc32)CC1)NC(=O)CSc1ccccc1	86.7
C[C@@H](CN1CCC(n2c(=O)[nH]c3cc(I)ccc32)CC1)NC(=O)c1ccc(Cl)cc1	72.7
CCOC(=O)CNC(=O)NCCN1CCC(n2c(=O)[nH]c3ccccc32)CC1	121
